A selection: hits, their analogues and other compounds. The true share with any hit is near 10%.
GLS inhibitor: blocks human kidney-isoform glutaminase activity | GLS enzymatic activity, qHTS titration | Potency, µM (series often up to 45.5 µM), for the others: at the top dose activity change, negative = inhibition, usual class: inhibitors | actives 0.21% (n = 410,000) | O94925; further: on the % scale 0 is the no-effect control and ±100 the full control effect
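hKGA in 45 mM KH2PO4 pH 8.2, 0.02% Tween-20 with pin-transferred compounds; 1 mM L-glutamine (stock) plus glutamate oxidase/HRP/Amplex Red coupling added. Fluorescence read initially and after 30 min at RT.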
G9a block: inhibitors of human histone lysine methyltransferase G9a; G9a H3K9 monomethylation, AlphaScreen, 2 h; actives 8.8% (n = 350,000); Q96KQ7; Potency, µM (series often up to 102 µM), inactives show at the top dose activity, negative = inhibition, most hits filed as inhibitors; further: on the % scale 0 is the no-effect control and ±100 the full control effect; nearly all actives have a fitted effect of over 75% in size
Target sequence (Q96KQ7 913-1193 limits assumed): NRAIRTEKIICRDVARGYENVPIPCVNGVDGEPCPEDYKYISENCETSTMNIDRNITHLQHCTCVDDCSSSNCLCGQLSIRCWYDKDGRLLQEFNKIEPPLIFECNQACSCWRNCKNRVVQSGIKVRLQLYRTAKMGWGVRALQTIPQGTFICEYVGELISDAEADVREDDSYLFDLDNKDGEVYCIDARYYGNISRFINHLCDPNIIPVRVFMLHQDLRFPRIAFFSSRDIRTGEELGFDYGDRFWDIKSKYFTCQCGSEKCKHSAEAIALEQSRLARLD
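Using a bead-based AlphaScreen, monomethylated H3K9 product from 2 h room-temperature reactions (G9a 20 nM, peptide 500 nM, SAM 20 uM) was detected with 0.5 ug/mL rabbit anti-H3K9me1 antibody.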
HP1b binding inh: blocks HP1-beta chromodomain binding to methylated histone tails | Potency, µM (top dose mostly 114 µM), without a hit: top-dose activity change, negative = inhibition, most hits filed as inhibitors | AID 540317 | AlphaScreen HP1-beta / biotin-H3K9me3 peptide binding | actives 0.56% (n = 390,000) | P83916; further: nearly all actives have a fitted effect of over 70% in size
Target sequence (P83916 whole entry, looked up): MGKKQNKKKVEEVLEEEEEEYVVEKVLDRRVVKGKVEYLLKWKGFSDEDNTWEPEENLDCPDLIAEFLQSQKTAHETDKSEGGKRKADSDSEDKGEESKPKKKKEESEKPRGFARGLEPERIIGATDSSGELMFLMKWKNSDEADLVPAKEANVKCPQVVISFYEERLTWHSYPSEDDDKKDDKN
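AlphaScreen: HP1-beta (50 nM) preformed 30 min with biotin-H3(1-18)K9me3 peptide (50 nM) in PBS pH 7.4, 0.01% Tween-20. Compound added for 30 min at RT, then streptavidin donor/nickel chelate acceptor beads (10 ug/mL) for 30 min.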
BAZ2B block: blocks human BAZ2B; Potency, µM (titrated, usually from 114 µM), inactives show top-dose activity change, negative = inhibition, actives largely listed as inhibitors; AlphaScreen BAZ2B-H3K14Ac peptide displacement; actives 4.4% (n = 360,000); further: on the % scale 0 is the no-effect control and ±100 the full control effect; nearly all actives have a fitted effect of over 60% in size
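In this displacement format the biotinylated H3(5-23) peptide acetylated at Lys14 serves as ligand at 50 nM, with BAZ2B at 50 nM in PBS pH 7.4 containing 0.01% Tween-20. Donor and acceptor beads are 10 ug/mL final.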
JMJD2A Tudor inh: blocks the human JMJD2A Tudor domain | AlphaScreen JMJD2A-Tudor / H3K4me3 peptide binding | Potency, µM (doses to about 114 µM), without a hit: at the top dose activity change, negative = inhibition, usual class: inhibitors | actives 4.4% (n = 390,000) | AID 504339; further: on the % scale 0 is the no-effect control and ±100 the full control effect; nearly all actives have a fitted effect of over 50% in size
The depositor's hits bear a star; ? = inconclusive; . = not tested or not shown; [ ] = dose if it differs, or a comment. The call rests on the fitted dose curve; in most records, active means well fitted curve in the direction sought with a large enough effect; inconclusive means small, poorly fitted or top-dose-only effect, or another doubt; inactive means no such curve, though single readings can be large; an effect the other way counts as inactive or inconclusive. Potency means the concentration at half of the fitted maximal effect.

SMILES	GLS inhibitor	G9a block	HP1b binding inh	BAZ2B block	JMJD2A Tudor inh
O=C(CCc1ccccc1)NCc1nc2cccnc2n1Cc1ccc(F)cc1	-9.5%	7.7%[59 µM]	13.1%[57 µM]	-1.8%	-12.6%
C#CCOCCOCCOCCNc1nc(N2CCN(C(=O)[C@H](CCCN=C(N)N)n3cc(C(N)[C@H](C)CC)nn3)CC2)nc(N2CCN(C(=O)[C@H](CCCN=C(N)N)n3cc(C(N)[C@@H](C)CC)nn3)CC2)n1 (stereo partly drawn)	-1.2%	.	2.6%	.	79.4µM*
CCOc1ccc(NC(=O)CN2CCN(Cc3ccccc3)S2(=O)=O)cc1	1.6%	?	14.4%	-10.3%	-12.9%
Cc1nc(CC(=O)Nc2ccc(C(N)=O)cc2)cs1	0.6%	-3.1%[59 µM]	25.0%	-4.8%	-16.4%
Cc1ccc(NC(=O)CCC(=O)NNC(=O)c2cccs2)c(C)c1	8.7%	23.4%[59 µM]	6.9%	-1.4%[57.1 µM]	-14.1%
CC(C)c1ccc(NC(=O)CSC2=Nc3ccccc3C3=NC(CCC(=O)NCc4cccs4)C(=O)N23)cc1 (stereo not drawn)	5.3%	10.2%[59 µM]	42.7%	-5.5%	-17.3%
CCOc1ccccc1/C=N/Nc1ccccc1[N+](=O)[O-]	7.8%	?	-29.6%	?	?
COc1ccc(S(=O)(=O)NNc2nc(C)cc(C)n2)cc1Br	23.8%	22.4µM*	-7.9%	6.2%	-15.0%
COc1ccccc1N1CCN(C(=O)CN(c2ccc(C)c(C)c2)S(C)(=O)=O)CC1	7.9%	31.4%[12.7 µM]	27.5%	5.5%	-6.9%
CC1=C([N+](=O)[O-])C(c2cccc(Br)c2)C2=C(N1)c1ccccc1C2=O (stereo not drawn)	5.7%	-20.5%[2.33 µM]	?	14.1µM*	15.8µM*
Cn1c(-c2sc3ccccc3c2Cl)n[nH]c1=S	1.6%	?	-27.5%	-11.7%	22.4µM*
CC(=O)Nc1cccc(C(=O)OC(C)C(=O)Nc2ccc(S(=O)(=O)N3CCCC3)cc2)c1 (stereo not drawn)	0.5%	50.1µM*	21.7%	10.5%	-2.9%
COc1ccc(N=CC=C2OC(C)(C)C(C)(C)O2)cc1OC	2.0%	31.6µM*	40.1%	?	-25.6%
CCOc1ccc(C2C(C(=O)c3ccco3)=C(O)C(=O)N2CCN2CCOCC2)cc1 (stereo not drawn)	11.8%	?	16.9%	-34.7%	-28.3%
Cc1ccc(-c2nsc(SCC(=O)NCC3CCCO3)n2)cc1 (stereo not drawn)	5.8%	-31.7%	21.9%	.	-1.0%
COc1ccc(/C=C2\SC(=N)N(c3ccc(F)cc3)C2=O)cc1OC	8.6%	-22.2%[59 µM]	33.1%	-23.3%	-6.5%
COc1ccc(C2CC(c3ccc4ccccc4c3)=NN2C(=O)CSc2ncccn2)cc1 (stereo not drawn)	1.7%	39.8µM*	17.4%	-1.1%	-21.9%
COc1ccccc1C1CC(c2ccco2)=NN1S(C)(=O)=O (stereo not drawn)	-7.8%	-38.4%	-22.4%	-13.5%	50.1µM*
O=C(/C=C/c1ccc2ccccc2n1)c1cc(Cl)ccc1O	-17.4%	13.3%[0.501 µM]	-7.5%	70.8µM*	?
Cc1csc(NC(=O)CN(C)S(=O)(=O)c2cccc3cccnc23)n1	8.7%	-3.0%	58.5%	-3.2%	-17.2%
CNS(=O)(=O)c1cccc(C(=O)OCC(=O)c2c(N)n(Cc3ccccc3)c(=O)n(C)c2=O)c1	0.8%	.	-10.1%	.	-30.1%
COC(=O)[C@@]1(Cc2ccc(OC)cc2)[C@H]2c3cc(C(=O)N4CCCC4)n(CCO)c3C[C@H]2CN1C(=O)c1ccccc1	2.2%	50.1µM*	10.2%	-31.8%	-28.9%
CCCCCCSC1=C(C#N)C(=O)NC2(CCCCC2)S1	31.8%	12.6µM*	?	?	56.2µM*
CN(C)c1ccc(NC(=O)C2C3C=CC(C3)C2C(=O)O)cc1 (stereo not drawn)	45.7%	22.4µM*	1.3%	35.5µM*	?
CC(Sc1nc(=O)cc(N)n1CCc1ccccc1)C(=O)Nc1ccccc1C#N (stereo not drawn)	-24.3%	-21.5%[59 µM]	33.0%	-24.2%	-11.2%
SMILES	GLS inhibitor	G9a block	HP1b binding inh	BAZ2B block	JMJD2A Tudor inh
OCC1(CCOc2ccccc2)CCN(Cc2nc3ccc(F)cc3[nH]2)CC1	7.8%	10.3%	30.6%	-1.7%	-12.7%
O=[N+]([O-])c1ccc(C(=Nc2cccc3ccccc23)N2CCOCC2)cc1	-6.7%	44.7µM*	?	50.1µM*	?
Cc1nc2[nH]c(=S)n(C)c(=O)c2nc1C	-0.8%	44.7µM*	15.5%	-11.3%	89.1µM*
COc1ccc(C2CC(c3ccc(OC)cc3OC(C)=O)=NN2C(=O)c2ccccc2)cc1 (stereo not drawn)	-3.2%	-10.0%	-17.3%	-31.7%	-27.8%
O=C(O)c1ccc(COc2ccc3ccccc3c2/C=C2/NC(=O)N(c3ccccc3)C2=O)cc1	1.5%	.	8.2%	-35.8%	-35.1%
CC(C)C[C@@H](CNCC(=O)[C@H](C)NC(=O)c1[nH]cnc1C(=O)N[C@@H](C)CN)NC(=O)c1nc[nH]c1C(=O)N[C@@H](Cc1ccccc1)C(=O)O	0.3%	.	13.8%	.	79.4µM*
O=C(Oc1ccccc1)c1cccc(C(=O)Oc2ccccc2)c1	-10.8%[99.4 µM]	.	.	.	.
C/C=C/c1ccc(OCCCCOc2ccccc2C(C)=O)c(OC)c1	1.1%	33.0%[59 µM]	23.2%	31.3%	-7.6%
Cn1c(SCC(=O)c2cc3ccccc3o2)nnc1-c1ccccc1	-0.1%	11.2µM*	2.6%	-7.9%	?
COC(=O)Cc1ccc(OC2(C)CCN(Cc3ccc(-c4ccccn4)cc3)C2)cc1 (stereo not drawn)	-5.5%	.	.	.	.
CC(C)OCCCn1c(=O)c2ccccc2n2c(-c3ccc(F)cc3)nnc12	3.1%	28.2µM*	-1.0%	?	?
Cc1ccc(S(=O)(=O)N2CN(CC3CCCO3)c3nc4ccccc4nc32)c(C)c1 (stereo not drawn)	-5.3%	31.6µM*	8.7%	?	-5.1%
CCOC(=O)C1CCN(C/C=C/c2ccccc2[N+](=O)[O-])CC1	-7.1%	.	-16.3%	?	2.24µM*
Cc1ccc(OCCn2ccnc2)c(C)c1	-12.2%	70.8µM*	32.9%	-37.4%	-24.6%
CCC(C)OC(=O)C1=C(C)NC2=C(C(=O)C(C(=O)OC)C(C)C2)C1c1ccc(N(C)C)cc1 (stereo not drawn)	4.2%	5.01µM*	?	?	17.8µM*
CCNc1nc(-c2sc(NC(=O)C(C)(C)C)nc2C)c(-n2cc(-c3ccccc3)nn2)s1	-2.7%	.	.	.	.
O=C1COc2ccc(C(=O)COC(=O)c3ccc(Cl)cc3[N+](=O)[O-])cc2N1	-7.9%	44.7µM*	3.3%	-32.6%	-25.3%
COc1ccc(NC(=O)CCn2cccc2)c(OC)c1	-4.4%	?	13.7%	.	-26.6%
COc1ccc(CC(CC(=O)O)C(=O)NCc2ccccc2)cc1 (stereo not drawn)	11.1%	56.2µM*	27.2%	-29.9%	-9.9%
Cc1cc(Cl)ccc1OC(C)C(=O)Nc1ccc(C(=O)Nc2ccccc2C(=O)O)cc1 (stereo not drawn)	7.3%	.	29.6%	?	-19.9%
CC(=NNC(=S)N(Cc1ccccn1)Cc1ccccn1)c1cnccn1	2.5%	.	?	.	17.8µM*
CCc1ccccc1NC(=O)c1nnn(CC(=O)Nc2cccc(C)c2)c1N	4.1%	9.9%	21.0%	-31.1%	-2.8%
C/C=C/C(=O)Nc1cccc(C2=NOC3(C2)C[C@@H](C(N)=O)N(C(=O)c2cc([N+](=O)[O-])cc([N+](=O)[O-])c2C)C3)c1 (stereo partly drawn)	0.7%	8.7%[59 µM]	4.9%	-18.1%	-26.8%
O=C(NCCCN1CCN(c2ccccc2)CC1)c1nnc(Cc2c(F)cccc2Cl)o1	12.1%	-32.4%[59 µM]	-18.2%	?	?
CC1CN(CCCCOc2ccc3ccccc3c2)CC(C)O1 (stereo not drawn)	5.5%	2µM*	?	?	1.41µM*
CCOC(=O)COc1ccc(C2C(C(=O)OC)=C(C)NC3=C2C(=O)c2ccccc23)cc1Cl (stereo not drawn)	3.9%	0.7%[59 µM]	?	-31.7%	17.8µM*
COc1ccc(N2CCN(C(c3ccccc3)c3sc4nc(-c5ccco5)nn4c3O)CC2)cc1 (stereo not drawn)	2.5%	?	?	?	?
Cc1ccc(O)c(C(=O)C=Cc2ccccc2)c1	16.4%	.	?	.	39.8µM*

Bioassay records from PubChem.
